Only some compounds are listed: those with a hit (about 2% of all), similar ones and a draw of the others.
CHRM4 antagonist: blocks acetylcholine activation of human M4 receptor; inhibition, % at 3 µM; CHO-hM4 cells, ACh EC80, Fluo-8 calcium fluorescence; hit rate 0.73% among 360,000; P08173;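 active = inhibition above its plate's cutoff, the mean inhibition of sample wells plus 3 SD, cut at about 27% in these data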
Target sequence (P08173 whole entry, looked up): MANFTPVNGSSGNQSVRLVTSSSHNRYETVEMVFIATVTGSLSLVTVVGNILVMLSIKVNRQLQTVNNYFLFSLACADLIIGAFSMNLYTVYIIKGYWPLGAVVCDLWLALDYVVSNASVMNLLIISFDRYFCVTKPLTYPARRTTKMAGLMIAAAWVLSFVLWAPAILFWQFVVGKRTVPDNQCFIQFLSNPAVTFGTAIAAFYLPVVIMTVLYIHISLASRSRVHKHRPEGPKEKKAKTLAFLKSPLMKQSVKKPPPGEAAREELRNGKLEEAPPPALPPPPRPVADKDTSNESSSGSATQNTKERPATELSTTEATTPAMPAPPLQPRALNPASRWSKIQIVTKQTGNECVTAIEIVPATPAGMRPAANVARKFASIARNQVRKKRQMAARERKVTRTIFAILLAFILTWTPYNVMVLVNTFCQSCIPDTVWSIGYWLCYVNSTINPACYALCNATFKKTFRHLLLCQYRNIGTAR
M1 PAM parental: nonselective activator or artifact in parental CHO-K1 calcium assay; ATP EC20, Fluo-8 calcium fluorescence; 0% at ATP EC20, 100% at ATP max; activation, % at 3 µM; hit rate 0.02% among 360,000;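 active = activation above the run cutoff, the mean activation of all test compounds plus 3 SD, cut at about 40% in these data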;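 note: peak over basal fluorescence ratio in a 140 s read after ATP addition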
CHO-K1 Ca antag: counter-screen for M1 antagonists: effect in parental CHO-K1 cells; AID 602250; inhibition, % at 3 µM; hit rate 0.6% among 360,000; ATP-induced calcium, Fluo-8 fluorescence;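 active = inhibition above a per-plate cutoff, the plate's mean sample inhibition plus 3 SD, cut at about 24% in these data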
CHRM4 agonist: CHRM4 agonism in calcium assay. P08173. CHO-K1 hM4/Gqi5, Fluo-8 calcium fluorescence; vehicle 0%, full acetylcholine response 100%. activation, % at 3 µM. hit rate 0.14% among 360,000. AID 624127;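 active = activation above the run mean over all test wells plus 3 SD, cut at about 32% in these data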;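 note: peak over basal fluorescence ratio per well then scaled between controls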
M1 ag parental: counter-screen for M1 agonists: effect in parental CHO-K1 cells; Fluo-8 calcium fluorescence; scaled to maximal ATP response, vehicle zero; activation, % at 3 µM; hit rate 0.48% among 360,000; in the data active = activation above about 15%;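 note: untransfected CHO-K1 host cells lacking M1 receptor as counterscreen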
CHRM4 PAM: positive allosteric modulators of human muscarinic M4 receptor. CHO-K1 hM4/Gqi5, Fluo-8 calcium fluorescence, ACh EC20; 0% = ACh EC20, 100% = maximal ACh. activation, % at 3 µM. P08173. hit rate 0.4% among 360,000;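 active = activation above its plate's cutoff, the mean activation of sample wells plus 3 SD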
A number is an active result; n = inactive; x = no result shown.

SMILES	CHRM4 antagonist	M1 PAM parental	CHO-K1 Ca antag	CHRM4 agonist	M1 ag parental	CHRM4 PAM
Cc1cc(N2CCN(c3ccccc3)CC2)n2ncnc2n1	n	n	n	n	n	n
O=C(CN1CCCC1)N1c2ccccc2Sc2ccc(C(F)(F)F)cc21	95	n	n	n	n	n
CCCc1nnc(NC(=O)CSc2nc3ccccc3[nH]2)s1	n	n	30.5	n	n	n
COc1cc(OC)cc(C(=O)NCCc2ccc(OC)c(OC)c2)c1	n	n	n	n	n	n
O=C1Nc2ccccc2N=C(c2ccccc2)C1N(Cc1ccc(F)cc1)C(=O)c1cccnc1 (stereo not drawn)	n	n	n	n	n	n
CC(C(=O)NCc1ccco1)n1ccc2cc(S(=O)(=O)N3CCCCC3)ccc21 (stereo not drawn)	n	n	n	n	n	n
C[C@H]1CN=C(N(C)C)N1CCCC1CCCC1	n	n	n	n	n	n
Cc1ccc(NC(=O)C2CCN(S(=O)(=O)c3ccc4c(c3)NC(=O)C(C)S4)CC2)cc1Cl (stereo not drawn)	28.7	n	n	n	n	n
O=C(CCc1nnc(C2CCCCC2)o1)N1CCN(C2CCCCC2)CC1	n	n	n	n	n	n
COc1ccc(CCNC(=O)CNS(=O)(=O)c2ccc(Cl)cc2)cc1	n	n	24	n	n	n
COc1ccc(Oc2nc3c(c(=O)n(C)c(=O)n3C)n2Cc2ccccc2)cc1	n	n	n	n	n	30
Cn1c(=O)c2cc(NC(=S)NCc3ccccc3F)ccc2n1Cc1ccc(F)cc1	n	n	n	n	n	n
COc1ccc(-c2nn(-c3ccccc3)cc2C(=O)NCCCn2ccnc2)cc1	n	n	n	n	n	n
NC1=NC(=O)C(CC(=O)NCc2ccccc2)S1 (stereo not drawn)	n	n	n	n	n	n
O=C(Nc1cnn(Cc2ccc(Cl)cc2Cl)c1)c1noc2c1CCCC2	n	n	n	n	n	n
CN(/N=C/c1c[nH]c2ccccc12)c1cnn(-c2ccc(F)c(Cl)c2)c(=O)c1Cl	n	n	n	n	n	n
Cc1ccc2nc(SC(C)C(=O)N3CCOCC3)[nH]c2c1 (stereo not drawn)	n	n	n	n	n	31
Cc1csc(NC(=O)CSc2ccc([N+](=O)[O-])cn2)n1	n	n	n	n	16	n
CCCNC(=O)N1CCC(n2nccc2NC(=O)CCOc2ccccc2)CC1	n	n	n	n	n	n
Cc1cc(N2CCCC2)ccc1/C=C1\NC(=S)N(C)C1=O	n	n	n	n	17	n
CN1\C(=C/C=C/C=C/C=[N+](C)C)C(C)(C)c2ccccc21	n	n	n	n	26	n
CCOc1ccc(CN2CCNC(=O)C2CC(=O)NCCc2nc(C)c3c(n2)CCC3)cc1 (stereo not drawn)	n	n	n	n	n	n
COc1ccc(-c2csc(NC(=O)c3nc(-c4ccccc4)oc3C)n2)cc1	n	n	30.8	n	n	n
O=C(N/N=C/c1cn(-c2cccs2)nc1-c1ccccc1)c1ccc(O)cc1	n	n	n	n	n	n
Cc1ccccc1OCCCC(=O)NC1CCCCC1	n	n	n	n	n	n
SMILES	CHRM4 antagonist	M1 PAM parental	CHO-K1 Ca antag	CHRM4 agonist	M1 ag parental	CHRM4 PAM
O=C(c1cccc(C(F)(F)F)c1)N1CCC(O)(CS(=O)(=O)Cc2ccc(Cl)cc2)CC1	n	n	28.6	n	n	n
CC(C)[C@H](NS(=O)(=O)c1ccccc1)C(=O)OCC(=O)NCc1ccc2c(c1)OCO2	n	n	n	n	n	n
CCN(CC)CCNC(=O)c1ccc(NC(=O)c2c(C)nn(-c3ccc(F)cc3)c2Cl)cc1	41	n	n	n	n	n
N#C/C(=N\Nc1ccccc1)C(N)=S	n	n	n	n	n	n
CC(=O)c1ccc(OCc2cc(C(=O)N3CCC(Oc4ccccc4C)CC3)no2)cc1	n	n	n	n	n	n
COc1ccc(NS(=O)(=O)c2ccc(C(=O)N3CCCCCC3)cc2)cc1	n	n	n	n	18	n
CCOC(=O)c1sc(NC(=O)CSc2nc(C)cc(C)n2)c(C#N)c1C	n	n	n	n	n	n
CCCc1cc(=O)[nH]c(SCC(=O)Nc2ncc(S(=O)(=O)c3ccc([N+](=O)[O-])cc3)s2)n1	n	n	n	n	n	n
CCc1ccc(C2C(C#N)=C(N)SC(N)=C2C#N)cc1	n	n	n	46	21	n
O=C1NC(=O)C(c2ccccc2)(c2ccccn2)N1 (stereo not drawn)	n	n	n	n	n	n
CC(C)COC(=O)NCCOC(=O)Nc1cccc(Cl)c1	n	n	24.4	n	n	n
O=C(Nc1cnn(Cc2ccc(Cl)cc2Cl)c1)c1cc(-c2cccs2)on1	n	n	n	n	n	30.7
c1ccc(C(c2ccccc2)c2noc(CN3CCN(C4CCCC4)CC3)n2)cc1	30	n	n	n	15	n
O=C(Nc1cccc(/C=C/c2nc3ccccc3c(=O)[nH]2)c1)c1ccccc1Cl	n	n	n	n	n	n
O=S(=O)(/C=C/C=C/S(=O)(=O)c1ccccc1)c1ccccc1	42.9	n	n	n	n	n
COc1ccccc1CNC(=O)c1c(N)n(CCCN2CCOCC2)c2nc3ccccc3nc12	34	n	n	n	n	n
O=C(c1cccc(C(F)(F)F)c1)N1CCC(O)(CS(=O)(=O)Cc2ccccc2)CC1	n	n	n	n	n	n
Cc1cc(-c2csc(NC(=O)c3ccc(C#N)cc3)n2)c(C)n1Cc1ccco1	n	n	n	n	n	24.7
Cc1cccc(C(=O)N/N=C/c2ccccn2)c1	n	n	n	n	n	n
CCc1cccc(CC)c1N1C(=O)COCC1=O	n	n	n	n	n	n
O=C(Nc1nnc(-c2ccccc2Cl)o1)c1ccco1	n	n	n	n	n	n
COC(=O)Cn1c(CCC(=O)O)ccc1-c1ccccc1	n	n	n	n	n	n
COc1cccc(N2CCN(C(=S)Nc3ccccc3OC)CC2)c1	n	n	n	n	n	n
O=C(NCc1cccnc1)/C(=C/c1ccc(-c2ccc(Cl)cc2)o1)S(=O)(=O)c1ccccc1	28	n	n	n	n	n
CCOC(=O)c1sc(NC(=O)CSc2n[nH]c(-c3ccccc3)n2)c(C#N)c1C	n	n	26.5	n	n	n
O=C(CSc1nnc2c(Cl)cc(Cl)cn12)N1CCN(S(=O)(=O)c2ccccc2)CC1	n	n	n	n	n	n
CN1CCC(=C2c3ccccc3C=Cc3ccccc32)CC1	100	x	x	n	x	n
CC(C)C(=O)Nc1ccc(Nc2ccccc2)cc1	n	n	n	n	n	n
CC(C)(C)C1CCC2(CC1)C(C#N)=C(SCC(=O)Nc1ccccc1)NC(=O)C2C#N (stereo not drawn)	n	n	27.3	n	n	n
